Assay type in all cases: functional
The target in assay [1] is Solute carrier family 2, facilitated glucose transporter member 1 (Homo sapiens) (UniProt P11166). The assay can be described thus: ST_JUDE_LEISH: Cytotoxicity at 2uM final concentration against transgenic Leishmania Mexicana promastigotes LmGLUT1 that are glucose transport deficient and complemented with the human glucose transporter GLUT1. Activity is measured by DNA content using SYBR green in vitro.

For assay [2], the target named is Hexose transporter 1 (Plasmodium falciparum) (UniProt O97467). Description: ST_JUDE_LEISH: Cytotoxicity at 2uM final concentration against transgenic Leishmania Mexicana promastigotes LmPfHT that are glucose transport deficient and complemented with the Plasmodium falciparum hexose transporter. Activity is measured by DNA content using SYBR green in vitro.
Assay [3] deals with Glucose transporter (Leishmania mexicana) (UniProt O61059). Description: ST_JUDE_LEISH: Cytotoxicity at 2uM final concentration against transgenic Leishmania Mexicana promastigotes LmGT2 that are glucose transport deficient and complemented with the L. Mexicana glucose transporter 2. Activity is measured by DNA content using SYBR green in vitro.

Sequence of Solute carrier family 2, facilitated glucose transporter member 1 (Homo sapiens) (P11166 whole entry): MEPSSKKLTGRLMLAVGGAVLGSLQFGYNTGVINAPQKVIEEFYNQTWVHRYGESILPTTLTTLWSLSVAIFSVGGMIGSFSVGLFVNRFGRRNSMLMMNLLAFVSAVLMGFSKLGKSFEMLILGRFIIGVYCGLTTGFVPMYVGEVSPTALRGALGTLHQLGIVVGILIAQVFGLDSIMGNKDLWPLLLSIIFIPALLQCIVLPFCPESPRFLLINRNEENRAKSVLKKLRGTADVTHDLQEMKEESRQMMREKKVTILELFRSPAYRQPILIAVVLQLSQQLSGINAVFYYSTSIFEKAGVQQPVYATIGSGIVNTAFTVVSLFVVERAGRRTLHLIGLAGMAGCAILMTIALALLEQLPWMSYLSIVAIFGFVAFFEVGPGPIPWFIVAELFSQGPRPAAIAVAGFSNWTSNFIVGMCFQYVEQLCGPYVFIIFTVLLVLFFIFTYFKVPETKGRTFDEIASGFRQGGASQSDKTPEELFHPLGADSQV

Take `CCN(CC)CCN(CCN(CC)CC)c1ccc(-c2nc3cc(Cl)c(Cl)cc3[nH]2)cc1`: the results for the inhibition in assay [1], in assay [2] and in assay [3] were 15.8%, 16.3% and 7.03%, respectively.
On to `Cc1cc(=O)[nH]c(-n2nc(C)cc2NC(=O)C(c2ccccc2)c2ccccc2)n1`, for which the inhibition in assay [1] was 20.5%; in assay [2], 29.6%; in assay [3], 6.5%.
Regarding `NC(=O)c1ccc(NCC(=O)Nc2cccc(-c3cccc(-c4nc5cc(C(F)(F)F)ccc5[nH]4)c3)c2)cc1`, the inhibition in assay [1] stood at 3.23%; in assay [2] it was 3.6%; in assay [3], 1.91%.
With `Cc1ccc2[nH]c(-c3ccccc3)cc(=NN=Cc3cccnc3)c2c1`, the values for the inhibition in assay [1], in assay [2] and in assay [3] were 1.16%, 0.03% and -2.99%, respectively.
For the compound `Cc1nc2c(=O)sc3ccccc3c2n1Cc1ccccc1`, the inhibition in assay [1] is 0.4%; in assay [2], 7.03%; in assay [3] it was -1.55%.
As for `COc1c(CN2CCOCC2)cccc1-c1cc2c(-c3ccc(C(=O)O)c(C(C)C)c3)ccnc2[nH]1`, the results for the inhibition in assay [1], in assay [2] and in assay [3] were 4.23%, 3.17% and 3.15%, respectively.
`O=C(Cn1c(CCc2cccc(F)c2F)cc(=O)c2cccnc21)N(CCN1CCCC1)Cc1ccc(-c2ccc(C(F)(F)F)cc2)cc1`: the inhibition in assay [1] worked out at 2.13%; in assay [2], 2.76%; in assay [3], 1.23%.
Taken in the same sequence, the figures for `CN(C)C(C)(C)CN(Cc1ccc(-c2ccc(C(F)(F)F)cc2)cc1)C(=O)Cn1c(CCc2cccc(F)c2F)nc(=O)c2ccccc21` were 1.52%, 0.48% and 0.79%.
For `Cc1cc2c(cc1Cl)N(C(=O)Nc1cc(F)cc(-c3cncnc3)c1)CC2` the same measures were 9.04%, 5% and 2.7%.
Take `CCC[C@@H]([C@@H](CC1CCCCC1)C(=O)N[C@H](C(=O)Nc1nccs1)[C@@H](C)OCc1ccccc1)N(O)C=O`: the inhibition in assay [1] was 6.17%; in assay [2], 3.62%; in assay [3] it was 2.53%.
As for `C=C(C)CSc1nc2c(c(=O)n1CCc1ccccc1)C1(CCCC1)Cc1ccccc1-2`, the inhibition in assay [1] stood at 5.95%; in assay [2], 5.36%; in assay [3], 5.02%.

As usually defined, the inhibition is the drop in the measured response relative to a control, in per cent.

(Values after ChEMBL document CHEMBL3433997, “St. Jude Leishmania screening dataset” (2016).)
